From publication PMC12864922, “TDP-43 directly inhibits mRNA accumulation in neurites through modulation of mRNA stability”
Over roughly 9,900 sequences, “r (bound/input frequency ratio)” has its median near 0.7; the highest 2% begin near 6.5. What follows is part of a selection rich in the highest values, with near analogues and random picks from the rest.

B1: ENSMUSG00000031028.648|Tub (ssRNA)
RNA: GGGAGUUCUACAGUCCGACGAUCGCUUCGAUAUCCGCAUGCUACCAGGUAGAGCAGAUGAGGCUGAAAUGUAGAGUGUUCUAUAGAGCAUCUCAGUAGCAUAGAAGGAGAAGCCCAGCUCCAACCUCCUGGACCCCAUACUGGUGACCAGCUUGGUGAGGACAGGCAAAAUUUCUCUAGCUGAGAGCACACUUAGCCAGUUUUCACGCCUAGAACAUAUAUGUCGAUUUGCACAUGAUUGUCUUUUCCUAUUUUGGAGUGGUCAGACAUUUUAUUUUUGUUCAAAAUUAUCUGGAGUUUUAGACUCUUGCGGUCGCACUAGUGUGGAAUUCUCGGGUGUCAAGG
B2: ENSMUSG00000032194.138|Kank2 (ssRNA)
RNA: GGGAGUUCUACAGUCCGACGAUCGCUUCGAUAUCCGCAUGCUAUGACUUGGAAAUGACCAACUUACAAGAAGUUAUGCUGACCUCCCUGUUCCCCACGGGGAGUGCUUGGCAGAGGAGACUACUUCUAGAAAUACUUUCAGACCUACAGACAAAAAAGAAAAAAGGCCAUUCCGGAGUGACUCCCAGCAUCACAGCCCAGAACCUCCUCCUCAAAGGAGAGUAAACAGAGACUGUGAUACUGACCAAGUACAGGCGCUCGCUAUGAAGCCCAUAUGUUCCUGAUUAAGAGCUGGCUGGCCUCACUCUUGCGGUCGCACUAGUGUGGAAUUCUCGGGUGUCAAGG
B3: ENSMUSG00000061578.1543|Ksr2 (ssRNA)
RNA: GGGAGUUCUACAGUCCGACGAUCGCUUCGAUAUCCGCAUGCUACACUAUGUAUAUUUGUAUAGAUCAUUUAUAAAGUUUUCUACACUUCUCAAAAAAAAAAAUAUUUCUAACCUUGGCUGUUGGACAGUCUGUGAGCCUGUGAGCCGGCAAGCCUGUUGUUUCUUGUGUUUAGUGCAAUGUUAGUGAGAAUCCAGUGUCUGAGUUAUUAAUGCCAAUAAAGAAUUUGAGAAUUACUGCAUCCGCUGCUGUCACUCCAGGUCAGAACUCUGCUGUUGUCUGUUGGAUGGAAGGAAGCUCCAGAGCUCUUGCGGUCGCACUAGUGUGGAAUUCUCGGGUGUCAAGG
B4: ENSMUSG00000058297.245|Spock2 (ssRNA)
RNA: GGGAGUUCUACAGUCCGACGAUCGCUUCGAUAUCCGCAUGCUAGCUAGGCCCUGAUGCCAUGCCUCAGCACGCCCUCAGACCUCCAGGCCGGGUGGAAGGGGCUUUUACCCAGAUGUCCUGUGGGGUUUUGUGUGUCUAUUGCUCCCCACUUCCCCCUCUCAAAGGAAAUUUCCUUGAUAUAUUUGAUGAAGAAUUCCUUACCUGGGCCUCUGAUACCCUUUGGUACGCGUACGUGUGUGUGGCGCGUAUACGUGUGUGUGUGUGUGUGUGUGUGUGUGUGUGUGUGUGUGUGUGAGAGAGAGCUCUUGCGGUCGCACUAGUGUGGAAUUCUCGGGUGUCAAGG
B5: ENSMUSG00000058297.242|Spock2 (ssRNA)
RNA: GGGAGUUCUACAGUCCGACGAUCGCUUCGAUAUCCGCAUGCUAAGGGGACCACACUGAGCAGCUAGGCCCUGAUGCCAUGCCUCAGCACGCCCUCAGACCUCCAGGCCGGGUGGAAGGGGCUUUUACCCAGAUGUCCUGUGGGGUUUUGUGUGUCUAUUGCUCCCCACUUCCCCCUCUCAAAGGAAAUUUCCUUGAUAUAUUUGAUGAAGAAUUCCUUACCUGGGCCUCUGAUACCCUUUGGUACGCGUACGUGUGUGUGGCGCGUAUACGUGUGUGUGUGUGUGUGUGUGUGUGUGUGUGUGCUCUUGCGGUCGCACUAGUGUGGAAUUCUCGGGUGUCAAGG
B6: ENSMUSG00000058297.243|Spock2 (ssRNA)
RNA: GGGAGUUCUACAGUCCGACGAUCGCUUCGAUAUCCGCAUGCUACCACACUGAGCAGCUAGGCCCUGAUGCCAUGCCUCAGCACGCCCUCAGACCUCCAGGCCGGGUGGAAGGGGCUUUUACCCAGAUGUCCUGUGGGGUUUUGUGUGUCUAUUGCUCCCCACUUCCCCCUCUCAAAGGAAAUUUCCUUGAUAUAUUUGAUGAAGAAUUCCUUACCUGGGCCUCUGAUACCCUUUGGUACGCGUACGUGUGUGUGGCGCGUAUACGUGUGUGUGUGUGUGUGUGUGUGUGUGUGUGUGUGUGUGCUCUUGCGGUCGCACUAGUGUGGAAUUCUCGGGUGUCAAGG
B7: ENSMUSG00000058297.242|Spock2|105:111;209:217;228:260 (ssRNA)
RNA: GGGAGUUCUACAGUCCGACGAUCGCUUCGAUAUCCGCAUGCUAAGGGGACCACACUGAGCAGCUAGGCCCUGAUGCCAUGCCUCAGCACGCCCUCAGACCUCCAGGCCGGGUGGAAGGGGCUUUUACCCAGAUGUCCUGUGGGGUUUACACACACUAUUGCUCCCCACUUCCCCCUCUCAAAGGAAAUUUCCUUGAUAUAUUUGAUGAAGAAUUCCUUACCUGGGCCUCUGAUACCCUUUGGUACGCGUACCACACACACGCGCGUAUACCACACACACACACACACACACACACACACACACCUCUUGCGGUCGCACUAGUGUGGAAUUCUCGGGUGUCAAGG
B8: ENSMUSG00000058297.239|Spock2 (ssRNA)
RNA: GGGAGUUCUACAGUCCGACGAUCGCUUCGAUAUCCGCAUGCUAGAACGGUGUAUCUAUCAGAGGGGACCACACUGAGCAGCUAGGCCCUGAUGCCAUGCCUCAGCACGCCCUCAGACCUCCAGGCCGGGUGGAAGGGGCUUUUACCCAGAUGUCCUGUGGGGUUUUGUGUGUCUAUUGCUCCCCACUUCCCCCUCUCAAAGGAAAUUUCCUUGAUAUAUUUGAUGAAGAAUUCCUUACCUGGGCCUCUGAUACCCUUUGGUACGCGUACGUGUGUGUGGCGCGUAUACGUGUGUGUGUGUGUGCUCUUGCGGUCGCACUAGUGUGGAAUUCUCGGGUGUCAAGG
B9: ENSMUSG00000058297.246|Spock2 (ssRNA)
RNA: GGGAGUUCUACAGUCCGACGAUCGCUUCGAUAUCCGCAUGCUACCCUGAUGCCAUGCCUCAGCACGCCCUCAGACCUCCAGGCCGGGUGGAAGGGGCUUUUACCCAGAUGUCCUGUGGGGUUUUGUGUGUCUAUUGCUCCCCACUUCCCCCUCUCAAAGGAAAUUUCCUUGAUAUAUUUGAUGAAGAAUUCCUUACCUGGGCCUCUGAUACCCUUUGGUACGCGUACGUGUGUGUGGCGCGUAUACGUGUGUGUGUGUGUGUGUGUGUGUGUGUGUGUGUGUGUGUGUGAGAGAGAGAGAGAGCUCUUGCGGUCGCACUAGUGUGGAAUUCUCGGGUGUCAAGG
B10: ENSMUSG00000058297.240|Spock2 (ssRNA)
RNA: GGGAGUUCUACAGUCCGACGAUCGCUUCGAUAUCCGCAUGCUAUGUAUCUAUCAGAGGGGACCACACUGAGCAGCUAGGCCCUGAUGCCAUGCCUCAGCACGCCCUCAGACCUCCAGGCCGGGUGGAAGGGGCUUUUACCCAGAUGUCCUGUGGGGUUUUGUGUGUCUAUUGCUCCCCACUUCCCCCUCUCAAAGGAAAUUUCCUUGAUAUAUUUGAUGAAGAAUUCCUUACCUGGGCCUCUGAUACCCUUUGGUACGCGUACGUGUGUGUGGCGCGUAUACGUGUGUGUGUGUGUGUGUGUGCUCUUGCGGUCGCACUAGUGUGGAAUUCUCGGGUGUCAAGG
B11: ENSMUSG00000058297.241|Spock2 (ssRNA)
RNA: GGGAGUUCUACAGUCCGACGAUCGCUUCGAUAUCCGCAUGCUAUAUCAGAGGGGACCACACUGAGCAGCUAGGCCCUGAUGCCAUGCCUCAGCACGCCCUCAGACCUCCAGGCCGGGUGGAAGGGGCUUUUACCCAGAUGUCCUGUGGGGUUUUGUGUGUCUAUUGCUCCCCACUUCCCCCUCUCAAAGGAAAUUUCCUUGAUAUAUUUGAUGAAGAAUUCCUUACCUGGGCCUCUGAUACCCUUUGGUACGCGUACGUGUGUGUGGCGCGUAUACGUGUGUGUGUGUGUGUGUGUGUGUGUGCUCUUGCGGUCGCACUAGUGUGGAAUUCUCGGGUGUCAAGG
B12: ENSMUSG00000058297.244|Spock2 (ssRNA)
RNA: GGGAGUUCUACAGUCCGACGAUCGCUUCGAUAUCCGCAUGCUAUGAGCAGCUAGGCCCUGAUGCCAUGCCUCAGCACGCCCUCAGACCUCCAGGCCGGGUGGAAGGGGCUUUUACCCAGAUGUCCUGUGGGGUUUUGUGUGUCUAUUGCUCCCCACUUCCCCCUCUCAAAGGAAAUUUCCUUGAUAUAUUUGAUGAAGAAUUCCUUACCUGGGCCUCUGAUACCCUUUGGUACGCGUACGUGUGUGUGGCGCGUAUACGUGUGUGUGUGUGUGUGUGUGUGUGUGUGUGUGUGUGUGUGUGAGCUCUUGCGGUCGCACUAGUGUGGAAUUCUCGGGUGUCAAGG
B13: ENSMUSG00000004113.29|Cacna1b (ssRNA)
RNA: GGGAGUUCUACAGUCCGACGAUCGCUUCGAUAUCCGCAUGCUACACUCACCUUUGAAGAGGCAGUGGCCACCAACUCUGGCCGCUCCUCCAGGACUUCCUAUGUGUCCUCCCUCACUUCCCAAUCCCACCCUCUCCGCCGUGUACCCAAUGGCUAUCACUGCACUUUGGGACUCAGCACUGGCGUCCGGGCGCGGCACAGCUACCACCACCCCGAUCAGGACCACUGGUGCUAGCUGCACCACGACCACCCAUGUACCAGCUCCAUGGGUGAGGGUUCCAGUUGAUGAGUUUUAUCAUCCGCUCUCUUGCGGUCGCACUAGUGUGGAAUUCUCGGGUGUCAAGG

Molecular target: TDP-43 (Homo sapiens, UniProt Q13148 1-414)
Experiment: RNA Bind-n-Seq with designed 260-mer pool; 25 mM Tris-HCl, 150 mM KCl, 3 mM MgCl2, BSA (printed 500 mg/mL), 20 units/mL SUPERase IN; pH not stated; 500 nM RNA pool, 1 h, 4 C; TDP-43 5, 50, 500 nM; high values mean tight binding
Settings: protein: recombinant; tags: SBP (GST cleaved off with PreScission; pGEX-GST-SBP)
Procedure, shortened: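 An in vitro-transcribed pool of 260-nt 3′ UTR oligos (500 nM) was incubated for 1 h at 4 °C with recombinant SBP-tagged TDP-43 at 5, 50 or 500 nM held on streptavidin beads. The buffer contained 25 mM Tris-HCl, 150 mM KCl, 3 mM MgCl2, BSA and SUPERase IN. Biotin-eluted bound RNA was sequenced, and binding, R, is each oligo's normalized read abundance in the bound sample over that in input.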

Chain of TDP-43 (Q13148 whole entry): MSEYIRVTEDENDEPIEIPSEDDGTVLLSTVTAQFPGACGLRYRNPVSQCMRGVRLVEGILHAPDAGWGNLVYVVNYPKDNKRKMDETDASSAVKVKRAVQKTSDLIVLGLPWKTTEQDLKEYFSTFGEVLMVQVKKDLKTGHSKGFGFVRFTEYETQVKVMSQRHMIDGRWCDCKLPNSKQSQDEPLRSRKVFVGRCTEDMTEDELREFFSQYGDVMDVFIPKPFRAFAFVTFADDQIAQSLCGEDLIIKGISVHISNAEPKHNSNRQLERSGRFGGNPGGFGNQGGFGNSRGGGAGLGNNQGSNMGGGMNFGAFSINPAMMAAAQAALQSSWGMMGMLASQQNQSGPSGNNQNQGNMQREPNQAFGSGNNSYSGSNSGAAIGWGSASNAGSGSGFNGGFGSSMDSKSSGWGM

Question: For B1, which binding signal is on record?
Answer: Its binding signal is 0.252 R (bound/input frequency ratio).

Question: With B2 as the binder, how does the binding signal read?
Answer: Its binding signal is 0.253 R (bound/input frequency ratio).

Question: B3 was tested. Which binding signal did it give?
Answer: The binding signal was 0.902 R (bound/input frequency ratio).

Question: With B4 as the binder, how does the binding signal read?
Answer: Its binding signal is 9.24 R (bound/input frequency ratio).

Question: B5 was tested. Which binding signal did it give?
Answer: Its binding signal is 6.94 R (bound/input frequency ratio).

Question: With B6 as the binder, how does the binding signal read?
Answer: Its binding signal is 6.55 R (bound/input frequency ratio).

Question: Which binding signal does the source give for B7 here?
Answer: Its binding signal is 4.83 R (bound/input frequency ratio).

Question: Which binding signal does the source give for B8 here?
Answer: Its binding signal is 3.69 R (bound/input frequency ratio).

Question: With B9 as the binder, how does the binding signal read?
Answer: The binding signal was 2.94 R (bound/input frequency ratio).

Question: B10 was tested. Which binding signal did it give?
Answer: Its binding signal is 5.45 R (bound/input frequency ratio).

Question: With B11 as the binder, how does the binding signal read?
Answer: The binding signal was 6.46 R (bound/input frequency ratio).

Question: For B12, which binding signal is on record?
Answer: Its binding signal is 3.2 R (bound/input frequency ratio).

Question: Which binding signal does the source give for B13 here?
Answer: Its binding signal is 0.399 R (bound/input frequency ratio).
